Source: PubChem BioAssay
VLA-4 inh = inhibition in human VLA-4 binding assay, primary screen, VLA-4 allosteric modulator project, MLPCN library, flow cytometry, VLA-4 expressing cells; 330,000 tested, 0.2% active; Integrin alpha-4 (Homo sapiens), P13612; ligand binding flow cytometry; inhibition, % (about 7 µM as worked out from the volumes in the protocol); in the data active = inhibition above about 50%
Target sequence (P13612 whole entry, looked up): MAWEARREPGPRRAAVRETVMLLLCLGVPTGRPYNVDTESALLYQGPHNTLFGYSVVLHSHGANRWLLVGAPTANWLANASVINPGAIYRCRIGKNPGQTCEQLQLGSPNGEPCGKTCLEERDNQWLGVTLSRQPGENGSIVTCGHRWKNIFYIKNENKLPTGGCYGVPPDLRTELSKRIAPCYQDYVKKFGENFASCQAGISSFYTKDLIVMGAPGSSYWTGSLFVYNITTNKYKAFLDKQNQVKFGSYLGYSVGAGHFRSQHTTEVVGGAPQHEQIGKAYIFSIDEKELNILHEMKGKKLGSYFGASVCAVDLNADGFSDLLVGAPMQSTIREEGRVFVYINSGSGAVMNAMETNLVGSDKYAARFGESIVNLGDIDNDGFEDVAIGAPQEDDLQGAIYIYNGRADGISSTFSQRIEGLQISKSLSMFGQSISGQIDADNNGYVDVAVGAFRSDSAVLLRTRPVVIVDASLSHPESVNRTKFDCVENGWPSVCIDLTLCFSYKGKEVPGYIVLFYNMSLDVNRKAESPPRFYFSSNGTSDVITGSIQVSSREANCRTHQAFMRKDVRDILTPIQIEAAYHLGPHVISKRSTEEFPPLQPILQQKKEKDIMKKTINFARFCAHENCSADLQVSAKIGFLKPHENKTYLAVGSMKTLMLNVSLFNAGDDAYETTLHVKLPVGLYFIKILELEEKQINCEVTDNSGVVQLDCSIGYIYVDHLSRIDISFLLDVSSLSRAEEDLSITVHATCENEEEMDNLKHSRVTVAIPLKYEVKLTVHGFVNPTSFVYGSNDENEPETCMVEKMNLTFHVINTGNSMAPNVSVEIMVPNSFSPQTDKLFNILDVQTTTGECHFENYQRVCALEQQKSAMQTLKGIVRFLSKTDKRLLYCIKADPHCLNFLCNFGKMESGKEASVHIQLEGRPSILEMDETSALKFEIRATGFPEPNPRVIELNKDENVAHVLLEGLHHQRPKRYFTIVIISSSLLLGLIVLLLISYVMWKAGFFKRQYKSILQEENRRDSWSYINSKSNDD
CIT2 TOR yeast = modulators of CIT2-GFP expression in yeast, primary screen, S. cerevisiae, GFP fusion, multiplex flow cytometry, MLPCN library; S. cerevisiae CIT2-GFP strain, 3 h; 100 means same as DMSO wells; GFP response vs DMSO, % at 10 µM; 320,000 tested, 0.065% active; AID 2029, 2009;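 active = GFP response relative to DMSO above a set limit, near the screen mean plus 3 SD, cut at about 150% in these data; inconclusive = Fewer than 70 cells measured for a yeast strain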;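 also: ratio of well median GFP fluorescence to mean of DMSO wells on the plate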
AGP1-GFP MLPCN = modulators of AGP1-GFP expression in yeast TOR pathway, primary screen, cell-based, multiplex flow cytometry, S. cerevisiae, MLPCN library; 320,000 tested, 0.02% active; 3 h; GFP as percent of DMSO wells; GFP response vs DMSO, % at 10 µM;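 active = GFP response relative to DMSO above a set limit, near screen average plus 3 SD, cut at about 150% in these data; inconclusive = fewer than 70 cells counted for the yeast strain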;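 also: median GFP channel fluorescence of the gated AGP1 strain per well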
RPL19A TOR yeast = RPL19A-GFP expression modulators in yeast, primary screen, cell-based, S. cerevisiae, multiplex flow cytometry, MLPCN | S. cerevisiae RPL19A-GFP strain, 3 h; stronger effect = lower value | percent response vs DMSO, % at 10 µM | 330,000 tested, 0.3% active;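 active = percent response vs DMSO below 50%; inconclusive = fewer than 70 events counted for the yeast strain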;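 also: median channel GFP fluorescence of the barcoded RPL19A-GFP strain; ratio of sample median GFP to plate DMSO average so 100% = DMSO; lower means less RPL19A-GFP as with rapamycin TOR inhibition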
LAP4-GFP MLPCN = modulators of LAP4-GFP expression in yeast, primary screen, S. cerevisiae, multiplex flow cytometry, MLPCN library; 3 h; median GFP as percent of DMSO wells; GFP response vs DMSO, % at 10 µM; 320,000 tested, 0.34% active; AID 2023, 2009;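 active = GFP response vs DMSO above a set limit, about the screen mean plus 3 SD, cut at about 150% in these data; inconclusive = under 70 cell events counted for the yeast strain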
MEP2 TOR yeast = modulators of MEP2-GFP levels in yeast, primary screen, S. cerevisiae, multiplex flow cytometry, MLPCN library | AID 2016, 2009 | 330,000 tested, 0.51% active | GFP response vs DMSO, % at 10 µM | S. cerevisiae MEP2-GFP strain, 3 h; 100% = DMSO control level;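 active = GFP response versus DMSO above a set limit, roughly screen mean plus 3 SD, cut at about 180% in these data; inconclusive = fewer than 70 cells counted for a yeast strain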;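 also: median GFP fluorescence of the barcode-gated MEP2-GFP cells per well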
VLA-4 allo CP = retest of VLA-4 allosteric modulators, confirmation, cell-based, cherry-picked plates, U937, HUTS-21 LIBS antibody; shares compounds with VLA-4 inh; U937 cells, HUTS-21 LIBS mAb binding, flow cytometry; LDV ligand present at threefold Kd; inhibition, % at 6.7 µM; 1,300 tested, 2% active; in the data active = inhibition above about 40%;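 also: 0% = ligand without compound and 100% = no ligand background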
* hit, by the source's call; ? = inconclusive; nt = no result given. Compounds with a hit are over-represented: about 1.1% of the library has one in this group of screens.

SMILES	VLA-4 inh	CIT2 TOR yeast	AGP1-GFP MLPCN	RPL19A TOR yeast	LAP4-GFP MLPCN	MEP2 TOR yeast	VLA-4 allo CP
O=C(NNC(=O)C1CCCC1)c1cc([N+](=O)[O-])cc([N+](=O)[O-])c1	11	89	102	100	106	100	nt
Cc1c(NC(=O)CC(C)C)c(=O)n(-c2ccccc2)n1C	8	104	85	98	93	99	nt
O=C(/C=C/c1ccccc1Cl)OCC(=O)N1CCCC1	6	106	99	103	104	99	nt
CC(OC(=O)C1CCCCC1)C(=O)Nc1ccc(S(N)(=O)=O)cc1 (configuration not stated)	25	97	104	100	102	102	nt
Cc1ccc(CN2CCN(Cc3cccc(OCCO)c3)CC2CCO)o1 (configuration not stated)	42	108	104	109	94	102	5
COCCSc1ccccc1C(=O)N1CCc2ccccc2C1	52*	98	101	101	105	96	2
CN(CC(=O)Nc1ccc(N2CCOCC2)cc1)CC(=O)Nc1ccc(C(F)(F)F)cc1	-4	110	103	101	98	106	nt
CC(OC(=O)c1ccc2c(=O)n3c(nc2c1)CCC3)C(=O)NC1CCCCC1C (configuration not stated)	14	nt	100	117	86	106	nt
O=C(Nc1ccc(OC(F)F)cc1)c1cc(S(=O)(=O)N2CCCCC2)ccc1N1CCOCC1	18	93	103	97	91	87	9
Nc1cccc(S(=O)(=O)Nc2ccc(Br)cc2)c1	5	83	97	93	109	94	nt
Cc1cc(/C=C2/NC(=S)NC2=O)c(C)n1-c1cccnc1	-173	102	95	101	96	106	nt
COc1cc(C(=O)OCC(=O)NC2CCCCC2)cc(OC)c1OC	0	102	105	104	102	105	1
Fc1ccc(NCc2ccccc2F)cc1Cl	50*	98	101	97	106	108	1
CC(C)(C)[C@H]1C=C(C(=O)Nc2ccccc2)O[C@@H](OCCCCO)C1	21	100	89	102	121	90	7
O=C(CCNC(=O)c1ccco1)Nc1ccc(C(F)(F)F)cc1	8	101	102	101	89	107	nt
O=S1(=O)N=C(N2CCCc3ccccc32)c2ccccc21	14	89	94	99	96	104	nt
COc1ccccc1-c1cc(C(F)(F)F)nc(S(=O)(=O)CCCC(=O)N2CCCCC2C)n1 (configuration not stated)	50*	nt	104	102	93	101	14
O=c1nc2ccccc2c2n1CC(CN1CCN(c3ccccc3F)CC1)N2 (configuration not stated)	-11	109	102	102	100	110	nt
C#CCOCCOCCOCCNc1nc(N2CCN(C(=O)[C@H](CCC(=O)O)n3cc([C@@H](N)[C@H](C)CC)nn3)CC2)nc(N2CCN(C(=O)[C@H](CCC(=O)O)n3cc([C@@H](N)CC(N)=O)nn3)CC2)n1	-4	99	97	92	93	90	nt
COc1cc(NS(=O)(=O)c2c(C(=O)N3CCOCC3)c(C)n(C)c2C)cc(OC)c1OC	21	107	102	97	90	93	nt
CCOc1ccccc1NC(=O)NCc1ccccc1	50*	94	103	101	108	101	-6
CCOc1ccc(S(=O)(=O)Nc2cccc(C(=O)NCC(c3ccccc3)N(C)C)c2)cc1 (configuration not stated)	8	107	110	103	104	104	nt
CN(CC(=O)Nc1ccc(N2CCOCC2)cc1)C(=O)CCNC(=O)c1ccc(Br)cc1	50*	97	105	99	104	105	-4
O=C(Cc1ccc([N+](=O)[O-])cc1)Nc1ccc(Br)cn1	4	97	121	104	98	123	nt
COc1ccccc1C1C(C(=O)NCc2ccccc2)=C(C)Nc2ncnn21 (configuration not stated)	9	106	101	99	96	98	nt
SMILES	VLA-4 inh	CIT2 TOR yeast	AGP1-GFP MLPCN	RPL19A TOR yeast	LAP4-GFP MLPCN	MEP2 TOR yeast	VLA-4 allo CP
CC(C)(C)NCC(O)CON=C1c2ccccc2-c2ccccc21 (configuration not stated)	55*	104	108	100	110	103	-8
CC(=O)c1cccc(NC(=O)CN2C(=S)NC(C)(C)CC2C)c1 (configuration not stated)	3	95	99	97	103	96	nt
COc1cccc(N(C(=O)CS(=O)CC(=O)Nc2ccc(F)cc2)C(C(=O)NC2CCCCC2)c2cccs2)c1 (configuration not stated)	43	95	100	105	99	100	5
CCOc1ccc(NC(=O)Cn2c(=O)oc3cc(Cl)ccc32)cc1	0	103	94	103	91	105	5
CCc1ccc2c(CN(C)Cc3ccc(OC(F)F)c(OC)c3)cc(=O)oc2c1	16	103	107	105	101	105	nt
C=C1C(O)[C@@H]2O[C@]3(CC[C@H](/C=C/C(C)[C@@H]4CC(C)=CC5(O[C@H](C[C@@](C)(O)CO)CCC5O)O4)O3)CC[C@H]2O[C@@H]1C(O)CC(C)[C@H]1OC2(CCCCO2)CCC1C (some centres not stated)	54*	95	99	97	111	98	52*
CCOc1ccccc1NC(=O)Cn1c(=O)oc2cc(Cl)ccc21	13	98	92	104	101	111	2
CC12CCC3c4ccc(O)cc4CCC3C1CCC2=O (configuration not stated)	55*	69	80	95	118	99	12
Nc1c2c(nc3ccccc13)CCCC2	-8	80	82	98	131	100	nt
CN1C(=O)C(C)(C)c2cc(S(=O)(=O)N3CCN(c4ccccc4F)CC3)ccc21	-5	87	82	93	102	100	3
COc1cc(NC(=O)C(c2ccccc2)c2ccccc2)c(C(=O)O)cc1OC	9	94	84	93	82	100	-2
CCN(C[C@H]1N[C@@](CC)(C(=O)OC)[C@H]2C(=O)N(C)C(=O)[C@@H]12)C(=O)Nc1ccc(C)cc1	-14	98	94	93	96	93	nt
CN(CC(=O)Nc1ccc(F)cc1)C(=O)COC(=O)c1ccccc1	50*	103	111	97	118	108	0
O=C1Cc2cc(S(=O)(=O)N3CCNCC3)ccc2N1	-7	104	94	101	92	91	6
CCOc1cc(CNCCCN2CCOCC2)cc(Br)c1OCc1ccccc1Cl	56*	100	97	99	99	101	26
Cc1ccc(NC(=O)Cn2c([N+](=O)[O-])cnc2C)cc1Cl	2	100	96	103	84	107	nt
CCOC(=O)c1[nH]c(C)c(C(=O)OCC(=O)N2CCCCC2C)c1C (configuration not stated)	61*	94	100	100	97	97	16
O=C(C[n+]1ccccc1)N/N=C/c1ccc(Cl)c(Cl)c1	18	107	99	99	88	96	nt
